Experimental data reported in the supplement of paper PMC9492666.

These molecules were tested on MDA-MB-231 (assay: relative cell viability, compound + erastin, vs DMSO (fraction of DMSO control); higher = less growth inhibition). Details: 72 h.
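Further: viability read by CCK-8 kit in 96-well plates, part of a combination screen pairing lipid-metabolism-targeting compounds with erastin.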

| SMILES | relative cell viability |
| --- | --- |
| CC[C@H](C)C(=O)O[C@H]1C[C@@H](C)C=C2C=C[C@H](C)[C@H](CC[C@@H]3C[C@@H](O)CC(=O)O3)[C@H]21 [Lovastatin] + CCOc1ccccc1-n1c(C(C)N2CCN(C(=O)COc3ccc(Cl)cc3)CC2)nc2ccccc2c1=O [erastin] | 0.569 |
| COc1ccc2c(c1)c(CC(=O)O)c(C)n2C(=O)c1ccc(Cl)cc1 [Indometacin] + CCOc1ccccc1-n1c(C(C)N2CCN(C(=O)COc3ccc(Cl)cc3)CC2)nc2ccccc2c1=O [erastin] | 0.639 |
| Cc1ccc(C)c(OCCCC(C)(C)C(=O)O)c1 [Gemfibrozil] + CCOc1ccccc1-n1c(C(C)N2CCN(C(=O)COc3ccc(Cl)cc3)CC2)nc2ccccc2c1=O [erastin] | 0.941 |
| O=S(=O)(c1ccccc1)N(CC(F)(F)F)c1ccc(C(O)(C(F)(F)F)C(F)(F)F)cc1 + CCOc1ccccc1-n1c(C(C)N2CCN(C(=O)COc3ccc(Cl)cc3)CC2)nc2ccccc2c1=O [erastin] | 0.45 |
| Cc1cc(C)c(S(=O)(=O)Nc2cccc(C(F)(F)F)c2)c(C)c1 + CCOc1ccccc1-n1c(C(C)N2CCN(C(=O)COc3ccc(Cl)cc3)CC2)nc2ccccc2c1=O [erastin] | 0.98 |
| CCCC[S+]([O-])c1sc2nc(-c3cccs3)cc(-c3ccccc3)c2c1N (configuration not stated) + CCOc1ccccc1-n1c(C(C)N2CCN(C(=O)COc3ccc(Cl)cc3)CC2)nc2ccccc2c1=O [erastin] | 0.715 |
| Cc1nc2c([nH]1)c(=O)n(C)c(=O)n2Cc1ccco1 [Furafylline] + CCOc1ccccc1-n1c(C(C)N2CCN(C(=O)COc3ccc(Cl)cc3)CC2)nc2ccccc2c1=O [erastin] | 0.767 |
